# Measured values reported in PubChem BioAssay (EPA / NIEHS).
# Where “and” joins values, the source holds several entries; their conditions need not be identical. Equal values may be shown once. Records with an inconclusive call do not appear. A structure can be active in one record and inactive in another. Calls of active or inactive are those of the source. How the source made its calls, unless noted: active means hit-call score of the fitted dose curve at least 0.9, where 1 is the maximum; inactive means score below 0.9.
# System: not listed separately
# Assay: CCTE_Mundy_HCI_hNP1_Pro_ResponderAvgInten: CCTE's Proliferation Assay in human neuroprogenitor cells, Mundy Lab (AID 2284224; active means hit-call score of the fitted dose curve at least 0.9, where 1 is the maximum;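 further: human neural progenitor cells hNP1 derived from WA09 embryonic stem cells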)
# Conditions: not given
# Outline: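 Proliferation read as average intensity of BrdU-positive cells, imaged at 26.25 h post-dosing: chemical exposure started after 40–44 h culture, BrdU during final 4 h, paraformaldehyde fixation. Positive-direction fit relative to DMSO.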
# Tumor necrosis factor (Homo sapiens), sequence (P01375 whole entry, looked up): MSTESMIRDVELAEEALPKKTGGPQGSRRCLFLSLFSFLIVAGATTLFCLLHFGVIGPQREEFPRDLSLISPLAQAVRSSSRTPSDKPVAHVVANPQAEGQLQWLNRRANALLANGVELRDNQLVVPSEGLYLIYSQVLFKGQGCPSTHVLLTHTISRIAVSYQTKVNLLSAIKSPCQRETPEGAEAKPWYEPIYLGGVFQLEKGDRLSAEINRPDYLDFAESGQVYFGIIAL
Compound,outcome,AC50
CC1(C)C(C=C(Cl)Cl)C1C(=O)OC(C#N)c1ccc(F)c(Oc2ccccc2)c1 (configuration not stated),inactive,–
O=C(O)COc1ccc(Cl)cc1Cl,inactive,–
O=S1OCC2C(CO1)C1(Cl)C(Cl)=C(Cl)C2(Cl)C1(Cl)Cl (configuration not stated),–,23 µM (active)
O=C(O)C(F)(F)C(F)(F)C(F)(F)C(F)(F)C(F)(F)C(F)(F)C(F)(F)F,inactive,–
CC[C@H](C)[C@H]1O[C@]2(C=C[C@@H]1C)C[C@@H]1C[C@@H](C/C=C(\C)[C@@H](O[C@H]3C[C@H](OC)[C@@H](O[C@H]4C[C@H](OC)[C@@H](O)[C@H](C)O4)[C@H](C)O3)[C@@H](C)/C=C/C=C3\CO[C@@H]4[C@H](O)C(C)=C[C@@H](C(=O)O1)[C@]34O)O2 (tested in a mixture with another compound),–,1.45 µM (active)
COP(=O)(OC)OC=C(Cl)Cl,inactive,–
CC1(c2ccc(Oc3ccccc3)cc2)OC(=O)N(Nc2ccccc2)C1=O (configuration not stated),inactive,–
O=[N+]([O-])/N=C1\NCCN1Cc1ccc(Cl)nc1,inactive,–
CC(C)N(C(=O)COc1nnc(C(F)(F)F)s1)c1ccc(F)cc1,inactive,–
CNC(=O)CSP(=S)(OC)OC,inactive,–
CCC(C)(C)C(=O)OC1=C(c2ccc(Cl)cc2Cl)C(=O)OC12CCCCC2,inactive,–

# Read-out: not listed separately
# Assay: BSK_BT_PBMCCytotoxicity: PBMC Cytotoxicity Assessment in the BioMAP Diversity Plus: BT Assay (AID 2284225);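 further: PBMC viability measured by Alamar Blue dye reduction fluorescence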
# Conditions: primary human B cells with PBMC
# Outline: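 Viability by Alamar Blue reduction (6 h, ex/em 546/580 nm) after 90 h culture of SEB/TSST-1-activated PBMC (20 ng/mL each) given compound 1 h before activation. DMSO served as baseline for curve fitting.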
Compound,AC50,outcome
O=S(=O)(O)C(F)(F)C(F)(F)C(F)(F)C(F)(F)C(F)(F)C(F)(F)C(F)(F)C(F)(F)F,24 µM (active) and 33.9 µM (active),inactive
O=C(O)C(F)(F)C(F)(F)C(F)(F)C(F)(F)C(F)(F)C(F)(F)C(F)(F)F,30 µM (active),inactive
ClC1C(Cl)C(Cl)C(Cl)C(Cl)C1Cl (configuration not stated),–,inactive

# Read-out: Secreted IgG (sIgG), gene 3500
# Assay: BSK_BT_sIgG: BioMAP Diversity Plus: BT Assay for Secreted IgG (sIgG) Biomarker Activity (AID 2284226)
# Conditions: primary human B cells with PBMC
# Outline: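 ELISA quantitation of secreted IgG from human B cells co-cultured with PBMC, sampled 24 h post-dosing. Values fitted relative to DMSO vehicle as baseline, positive fitting direction.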
Compound,outcome,AC50
O=S(=O)(O)C(F)(F)C(F)(F)C(F)(F)C(F)(F)C(F)(F)C(F)(F)C(F)(F)C(F)(F)F,inactive,–
O=C(O)C(F)(F)C(F)(F)C(F)(F)C(F)(F)C(F)(F)C(F)(F)C(F)(F)F,inactive,–
ClC1C(Cl)C(Cl)C(Cl)C(Cl)C1Cl (configuration not stated),–,30.5 µM (active) and 21.1 µM (active)

# Read-out: not listed separately
# Assay: BSK_BT_Bcell_Proliferation: Viability Assessment in the BioMAP Diversity Plus: BT Assay for B cell Proliferation (AID 2284227)
# Conditions: primary human B cells with PBMC
# Outline: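 Human B cells co-cultured with PBMC were dosed with test chemicals and relative cell number was quantified by SRB staining at 72 h. Cells were fixed in 10% TCA, stained with 0.1% SRB and read at 560 nm. Activity was fitted in the positive direction against DMSO.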
Compound,AC50,outcome
O=S(=O)(O)C(F)(F)C(F)(F)C(F)(F)C(F)(F)C(F)(F)C(F)(F)C(F)(F)C(F)(F)F,19.5 µM (active),inactive
O=C(O)C(F)(F)C(F)(F)C(F)(F)C(F)(F)C(F)(F)C(F)(F)C(F)(F)F,24 µM (active),inactive
ClC1C(Cl)C(Cl)C(Cl)C(Cl)C1Cl (configuration not stated),33.6 µM (active),inactive

# Read-out: Interleukin 6 (IL6), IL6 (gene 3569)
# Assay: BSK_BT_xIL6: BioMAP Diversity Plus: BT Assay for Interleukin 6 (IL6) Biomarker Activity (AID 2284228)
# Conditions: primary human B cells with PBMC
# Outline: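 Human B cell plus PBMC co-culture exposed to test chemical for 24 h; secreted IL-6 quantified by Luminex xMAP bead assay. Activity fitted in the positive direction against DMSO as negative control and baseline.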
row,Compound,outcome
1,O=S(=O)(O)C(F)(F)C(F)(F)C(F)(F)C(F)(F)C(F)(F)C(F)(F)C(F)(F)C(F)(F)F,inactive
2,O=C(O)C(F)(F)C(F)(F)C(F)(F)C(F)(F)C(F)(F)C(F)(F)C(F)(F)F,inactive
3,ClC1C(Cl)C(Cl)C(Cl)C(Cl)C1Cl (configuration not stated),inactive

# Read-out: Interleukin 17A (IL17A), IL17A (gene 3605)
# Assay: BSK_BT_xIL17A: BioMAP Diversity Plus: BT Assay for Interleukin 17A (IL17A) Biomarker Activity (AID 2284229)
# Conditions: primary human B cells with PBMC
# Outline: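 B cells co-cultured with PBMC were exposed to test chemicals, and secreted IL-17A was quantified 24 h after dosing by Luminex xMAP bead immunoassay. Activity was fitted in the gain direction against DMSO as baseline.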
row,Compound,outcome
1,O=S(=O)(O)C(F)(F)C(F)(F)C(F)(F)C(F)(F)C(F)(F)C(F)(F)C(F)(F)C(F)(F)F,inactive
2,O=C(O)C(F)(F)C(F)(F)C(F)(F)C(F)(F)C(F)(F)C(F)(F)C(F)(F)F,inactive
3,ClC1C(Cl)C(Cl)C(Cl)C(Cl)C1Cl (configuration not stated),inactive

# Read-out: Tumor necrosis factor (Homo sapiens) (UniProt P01375)
# Assay: BSK_BT_xTNFa: BioMAP Diversity Plus: BT Assay for Tumor necrosis factor alpha (TNF-alpha) Biomarker Activity (AID 2284230)
# Conditions: primary human B cells with PBMC
# Outline: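 B cells with PBMC in co-culture, dosed and sampled at 24 h; secreted TNF-alpha measured by Luminex xMAP bead assay. Activity fitted in the gain direction against DMSO as negative control and baseline.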
Compound,outcome,AC50
O=S(=O)(O)C(F)(F)C(F)(F)C(F)(F)C(F)(F)C(F)(F)C(F)(F)C(F)(F)C(F)(F)F,inactive,–
O=C(O)C(F)(F)C(F)(F)C(F)(F)C(F)(F)C(F)(F)C(F)(F)C(F)(F)F,inactive,5.95 µM (active)
ClC1C(Cl)C(Cl)C(Cl)C(Cl)C1Cl (configuration not stated),inactive,30.5 µM (active)

# Read-out: Vascular cell adhesion molecule 1 (VCAM1), VCAM1 (gene 7412)
# Assay: BSK_MyoF_VCAM1: BioMAP Diversity Plus: MyoF Assay for Vascular cell adhesion molecule 1 (VCAM1) Biomarker Activity (AID 2284231)
# Conditions: primary human lung fibroblasts
# Outline: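 Primary human lung fibroblasts were dosed with test chemical for 24 h, then cell-surface VCAM-1 was measured by ELISA. Activity was fitted in the positive direction against DMSO as negative control and baseline.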
Compound,outcome,AC50
O=S(=O)(O)C(F)(F)C(F)(F)C(F)(F)C(F)(F)C(F)(F)C(F)(F)C(F)(F)C(F)(F)F,inactive,–
O=C(O)C(F)(F)C(F)(F)C(F)(F)C(F)(F)C(F)(F)C(F)(F)C(F)(F)F,inactive,–
ClC1C(Cl)C(Cl)C(Cl)C(Cl)C1Cl (configuration not stated),–,16.3 µM (active) and 261 nM (active)

# System: not listed separately
# Assay: UKN4_HCS_LUHMES_cell_viability: Viability Assessment in the University of Konstanz (UKN) Leist Lab Neurite Outgrowth Assay in human LUHMES cells (UKN4) (AID 2284232)
# Conditions: not given
# Procedure: UKN4_HCS_LUHMES is a cell-based, multiplexed-readout assay screening for neurite outgrowth and cell viability that uses LUHMES, a human central nervous system cell line, with measurements taken at […] after chemical dosing in a microplate: 96-well plate. UKN4, also referred to as NeuriTox, is an assay that uses LUHMES neuronal precursors as a model of dopaminergic neuronal differentiation. Following a 2-day differentiation period, cells are exposed to chemicals for 24 hr and neurite area is evaluated as a marker of neurite outgrowth using high-content imaging of cells stained with calcein AM. Cell viability is assessed using stain Hoechst H-33342.UKN4_HCS_LUHMES_cell_viability is an assay component measured from the UKN4_HCS_LHUMES assay. It is designed to make measurements of enzyme activity, a form of viability reporter, as detected with Fluorescence intensity signals by HCS Fluorescent Imaging.The assay endpoint UKN4_HCS_LUHMES_cell_viability was analyzed with bidirectional fitting relative to DMSO as the negative control and baseline of activity. Using a type of viability reporter, gain or loss-of-signal activity can be used to understand viability effects. To generalize the intended target to other relatable targets, this assay endpoint is annotated to the cell cycle intended target family, where the subfamily is viability.
# Proliferating LUHMES cells are seeded in proliferation medium for 24 hours. Day 0: Medium is changed from proliferation medium to differentiation medium. Day 2: Cell number reaches about 30-40 Mio per T175 flask. Cells are trypsinized and replated onto 96-well plates (30000 cells/well in 90 ul) in differentiation medium without cAMP and GDNF. At about 30 min - 2 hours after seeding, when cells have attached, the compounds are added (10 ul of each dilution; total volume 100 ul). Day 3: 23.5 h after toxicant treatment, cells are live-stained with H-33342 and calcein-AM and incubated for 30 min. After 24 h of treatment (including staining), the cells are imaged using a high-content microscope (Cellomics).
Compound,AC50,outcome
O=S(=O)(O)C(F)(F)C(F)(F)C(F)(F)C(F)(F)C(F)(F)C(F)(F)C(F)(F)C(F)(F)F,20.4 µM (active),–
O=S1OCC2C(CO1)C1(Cl)C(Cl)=C(Cl)C2(Cl)C1(Cl)Cl (configuration not stated),18.7 µM (active),–
O=C(O)C(F)(F)C(F)(F)C(F)(F)C(F)(F)C(F)(F)C(F)(F)C(F)(F)F,89.4 µM (active),–
ClC1C(Cl)C(Cl)C(Cl)C(Cl)C1Cl (configuration not stated),–,inactive
COP(=S)(OC)Oc1ccc([N+](=O)[O-])cc1,–,inactive
O=[N+]([O-])/N=C1\NCCN1Cc1ccc(Cl)nc1,–,inactive
CC(C)N(C(=O)COc1nnc(C(F)(F)F)s1)c1ccc(F)cc1,–,inactive
CCC(C)(C)C(=O)OC1=C(c2ccc(Cl)cc2Cl)C(=O)OC12CCCCC2,–,inactive
